FLuc inh = blocks purified firefly luciferase enzyme activity | 76,000 compounds, 2.5% hits | AID 1347043 | purified P. pyralis luciferase, luminescence, biochemical | Potency, µM (doses to about 115 µM), hits mostly inhibitors; also: nearly all actives have a fitted effect of over 65% in size
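Biochemical qHTS: compound (6-point titration) added to 10uM D-luciferin plus 10uM ATP in Tris acetate pH 7.5 buffer with Mg, Tween-20 and BSA, then purified enzyme at 10nM; light output imaged.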
HEK293 tox = HEK 293 cell cytotoxicity | 94,000 compounds, 6.6% hits | HEK 293 viability, ATP luminescence (CellTiter-Glo), 48-72 h | Potency, µM (doses to about 115 µM), for inactives: top-dose activity change, negative = cytotoxicity, usual class: inhibitors; also: nearly all actives have a fitted effect of over 60% in size
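Cytotoxicity was scored by loss of ATP-coupled luminescence (CellTiter-Glo) in HEK 293 cells. Compound treatment ran 48 or 72 hr at 37 degree Celsius, 5% CO2, 95% humidity.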
NIH3T3 tox = cytotoxic compounds in NIH 3T3 cells. AID 1345082. Potency, µM (doses to about 96.7 µM), inactives show at the highest dose activity change, negative = cytotoxicity, hits mostly inhibitors. 94,000 compounds, 4.3% hits. NIH 3T3 viability, CellTiter-Glo ATP luminescence, 48-72 h; also: nearly all actives have a fitted effect of over 55% in size
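Luminescent ATP readout (CellTiter-Glo, 10 min RT) after 48 or 72 hr compound exposure of NIH 3T3 cells seeded at 400 cells/well in 1536-well format; quantitative HTS.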
HEK293 viab = cell viability loss counter-screen; HEK-293-SNCA-luc viability, GF-AFC fluorescence, 24 h; Potency, µM (titrated, usually from 57.1 µM), without a hit: top-dose activity change, negative = cytotoxicity, hits mostly cytotoxic; 150,000 compounds, 0.12% hits;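 also: 0% = DMSO-treated cells and -100% = medium-only wells without cells; nearly all actives have a fitted effect of over 30% in size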
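Cytotoxicity counterscreen: after 24 h compound treatment of genome-edited SNCA-luciferase HEK-293 cells, live-cell protease substrate GF-AFC read by fluorescence after 30 min; activity scaled between DMSO (0%) and medium-only (-100%), curves Hill-fitted.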
SNCA expr inh = SNCA gene expression inhibition | HEK-293 SNCA-luciferase knock-in, luminescence, 24 h | Potency, µM (titrated, usually from 57.2 µM), inactives show at the highest dose activity change, negative = inhibition, usual class: inhibitors | 140,000 compounds, 0.17% hits;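 also: plate controls were DMSO cells for no effect and cell-free wells for full effect; nearly all actives have a fitted effect of over 45% in size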
NPR1 antag = human Npr1 receptor antagonism; P16066; HEK293 hNpr1 GloSensor cGMP, ANP-stimulated luminescence; Potency, µM (titrated, usually from 46.3 µM), without a hit: at the top dose activity change, negative = inhibition, actives largely listed as inhibitors; 76,000 compounds, 1.6% hits; AID 1347048; calls by dose curve; also: nearly all actives have a fitted effect of over 60% in size
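Compound pre-incubated 30 min at room temperature on GloSensor-loaded HEK293 cells stably carrying hNpr1 and the pGS-40F cGMP biosensor. Stimulation uses hNppA at 0.1 nM final; luminescence is taken at baseline and 20 min post-agonist.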
An asterisk follows results filed as active; i = inactive; ? = inconclusive; . = not tested or not shown; [ ] = another dose, or the depositor's remark. The list is not random: actives were taken first. Their share in the collection is about 7.2%. Unless noted, calls follow the shape of the dose curve; as a rule, active = well fitted curve in the direction sought with a large enough effect; inconclusive = small, poorly fitted or top-dose-only effect, or another doubt; inactive = no such curve, though single readings can be large; an effect the other way counts as inactive or inconclusive. Unless noted, % is scaled to controls: 0 for no effect and ±100 for the full control effect; potency is read from the fitted curve at half-maximal effect.

SMILES | FLuc inh | HEK293 tox | NIH3T3 tox | HEK293 viab | SNCA expr inh | NPR1 antag
COc1ccccc1CNC(=O)c1cc2n(n1)CC(c1ccc(Cl)cc1)OC2 (stereo unspecified) | i | 40µM* | ? | -21% | ? | ?
CCC(C)NC(=O)N1CCCN(S(=O)(=O)c2ccccc2)CCC(=O)NCC1 (stereo unspecified) | i | -8% | -6% | -8% | -13% | 2%
Cc1cc(C)cc(C(=O)N2CCCN(C)c3ccccc32)c1 | i | 40µM* | ? | -26% | ? | -1%
COc1ccc(Nc2ccnc(N3CCC(C(=O)N(C)C)CC3)n2)cc1 | . | ? | -29% | 6%[12.5 µM] | ? | .
O=C(Cc1cccc(Cl)c1)N1CCN(c2nccc(Nc3ccccc3Cl)n2)CC1 | . | 35µM* | 14µM* | -21% | -3% | .
Cc1ccc(NC(=O)CCc2nc3cccnc3n2-c2ccccc2)cc1Cl | . | . | . | -11% | 5% | .
O=C(CNC(=O)c1ccc(-c2cnc3ccccc3c2)cc1)NCc1ccc2c(c1)OCO2 | . | 50µM* | -26% | . | . | .
CC(NC(=O)CCc1conc1-c1ccccc1)c1ccc(F)cc1 (stereo unspecified) | 18µM* | ? | -3% | 0% | 68% | -4%
COc1ccc(CN2CCNc3cnc(Oc4ccccc4)cc3C2)cc1O | i | 63µM* | ? | 1%[87.6 µM] | 6%[87.6 µM] | -4%[70.6 µM]
NC(=O)c1cccnc1N1CCC2(CC1)CC(C(=O)O)N(C(=O)C1CC1)C2 (stereo unspecified) | i | -3% | i | -1% | 6% | 1%
O=C(Cc1ccc(N(Cc2ccccc2)C(=O)c2ccco2)cc1)NCc1ccc(F)cc1 | i | 40µM* | ? | -6% | -11% | -13%
COc1cccc(CNC[C@H]2O[C@H](Cc3cc(-c4ccccc4)on3)CC[C@@H]2O)c1 | i | 112µM* | ? | -3%[87.6 µM] | 103%[87.6 µM] | -27%[70.6 µM]
CCCCN(Cc1ccccc1)Cc1nc(-c2ccc(C(=O)OC)cc2)no1 | 8.9µM* | -11% | -11% | 4% | 116% | -8%
COC(=O)[C@@H]1Cc2c([nH]c3ccccc23)[C@@H]2C[C@@H](NCCCn3ccnc3)C[C@@H](c3ccc(F)c(F)c3)N12 | i | 25µM* | 28µM* | 4% | 3% | 6%
O=C(CN1C(=O)C(c2ccccc2)=NC12CCCC2)NC1CCCCC1 | i | ? | ? | 4%[12.5 µM] | -19% | ?
Cc1noc(C)c1-c1cc2c(c(-c3cccnc3)c1)C(=O)N(C)C2 | i | -18%[172 µM] | ? | 2%[87.6 µM] | 20%[87.6 µM] | 7%[70.6 µM]
Cc1nc(C)c(C(=O)N2CCC(c3noc(-c4ccccn4)n3)C2)s1 (stereo unspecified) | i | -2% | -15% | 12% | 0% | 1%
CNC(=O)c1cc(C)nc2onc(C3CCN(C(=O)N(C)C)C3)c12 (stereo unspecified) | . | -11%[172 µM] | -18%[138 µM] | . | . | .
CCOC(=O)C1CCCN(C(=O)Cc2ccc(N(Cc3ccccc3)C(=O)c3ccco3)cc2)C1 (stereo unspecified) | i | ? | ? | 0% | 10% | -18%
CCN1CCN(C(=O)c2nc3sccn3c2-c2ccc(C(F)(F)F)cc2)CC1 | . | -1% | -11% | -9% | 4% | .
c1ccc(CCN2CCNc3cc(Nc4ccc(N5CCOCC5)cc4)ncc3C2)cc1 | i | 50µM* | 35µM* | ? | 17%[87.6 µM] | -5%[70.6 µM]
O=C1NCN(Cc2ccc(Cl)cc2)C12CCN(Cc1cccnc1)CC2 | i | ? | ? | 18% | -4% | 18%
Cc1ccccc1-c1nc(-c2c(C)noc2C)cc2cc(CN(C)C)oc12 | i | ? | 28µM* | -9%[87.6 µM] | 29%[87.6 µM] | 4%[70.6 µM]
Cn1cc(-c2cnc(Nc3cccc(C(F)(F)F)c3)c3c2CCO3)cn1 | ? | ? | ? | -25%[87.6 µM] | 0%[87.6 µM] | ?
COc1ccccc1-c1cccc(CN2CCC(NC(=O)C3CCCC3)CC2)c1 | . | ? | ? | 0% | -14% | .
SMILES | FLuc inh | HEK293 tox | NIH3T3 tox | HEK293 viab | SNCA expr inh | NPR1 antag
O=[S+]([O-])(CCC(F)(F)F)NC1CCN(Cc2cccc(-c3cccs3)c2)CC1 | . | ? | 22µM* | 11%[12.5 µM] | -2% | .
CC(C)CN1CCN(C(=O)c2ccc3c(c2)C(O)CCCCCN3C)CC1 (stereo unspecified) | i | ? | -34% | 3% | -5% | 0%
O=C(O)CCn1ncc2cc(OCC3CCN(C(=O)Cc4ccccc4)CC3)ccc21 | i | -12%[172 µM] | ? | 3%[87.6 µM] | 14%[87.6 µM] | -1%[70.6 µM]
COc1ccc(-c2cc3c(ccn3Cc3ccncc3)c(N3CCOCC3)n2)cn1 | i | ? | ? | 9%[87.6 µM] | 26%[87.6 µM] | 3%[70.6 µM]
COC(=O)[C@@H]1Cc2c([nH]c3ccccc23)[C@H]2C[C@@H](N3CCOCC3)C[C@@H](c3ccc(C(F)(F)F)cc3)N21 | i | 22µM* | 25µM* | -22% | ? | 4%
CC(C)CNC(=O)c1cc(-c2cccc(C(F)(F)F)c2)nc2c1cnn2C | . | -6% | -9% | 6% | -9% | .
O=C1CC(c2ccccc2)N(Cc2ccncc2)CCCN(C(=O)COc2ccc(F)cc2)CCN1 (stereo unspecified) | i | ? | -19% | -8% | 6% | 1%
O=C1N(Cc2cccnc2)C(=O)C2(CCN(Cc3cc(F)ccc3F)CC2)N1CCc1ccccc1 | i | 40µM* | ? | 0% | ? | 2%
O=C(Nc1ncc(-c2ccccc2)c2c1OCC2)C1CCOCC1 | i | ? | ? | 0%[87.6 µM] | -5%[87.6 µM] | -1%[70.6 µM]
COc1c/c(=C2\C=c3ccccc3=N2)[nH]/c1=C\c1[nH]c(C)cc1C | . | . | . | 4.7µM* | . | .
O=c1cc(-c2ccccn2)oc2c(-c3cn[nH]c3)nccc12 | i | ? | 11µM* | -17%[87.6 µM] | ? | -1%[70.6 µM]
Cc1noc2c(NCc3cccnc3)cc(-c3ccc(Cl)cc3)nc12 | i | 100µM* | ? | -1%[87.6 µM] | ? | 7%[70.6 µM]
O=C(NC1CCCC1)N1CCC(C(=O)N2CCC(c3ccccc3)CC2)CC1 | . | -28% | -43% | -7% | -3% | .

Screening data (PubChem BioAssay)
